Assay results published in PubChem BioAssay (EPA / NIEHS).
“And” between values parts separate entries of the source, which are not always exact repeats. Equal values may be shown once. Some compounds were tested as several samples or in several runs, with calls that do not always agree. The source made the active and inactive calls. The calls were made as follows: active = hit-call score of the fitted dose curve at least 0.9, where 1 is the maximum; inactive = score below 0.9.

Test: APR_HepG2_MitoticArrest_72hr: Apredica 72-hour HepG2 Assay for Mitotic Arrest (AID 2282918)
Settings: high-content imaging, actives raise or lower the signal
How it was run: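 High-content imaging of fixed human HepG2 cells after 72 h compound exposure (0.39–200 uM, duplicates, 0.5% DMSO); mitotic arrest scored from phospho-histone H3 and nuclear Hoechst staining relative to DMSO.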

Structure (SMILES) | outcome | AC50
Cc1cc(Cl)ccc1OCC(=O)O | inactive | 
C=CCC1=C(C)C(OC(=O)C2C(C=C(C)C)C2(C)C)CC1=O (stereo not drawn) | inactive | 43.6 µM (active) and 50 µM (active) and 46 µM (active)
CCCCNC(=O)OCC#CI | inactive | 9.07 µM (active)
CN(C)C(=S)SSC(=S)N(C)C |  | 19.8 µM (active)
CCOc1cc(Oc2ccc(C(F)(F)F)cc2Cl)ccc1[N+](=O)[O-] |  | 45 µM (active)
O=C(O)c1nc(Cl)ccc1Cl | inactive | 
CCOP(=S)(OCC)SCn1c(=O)oc2cc(Cl)ccc21 | inactive | 
CCCCNC(=O)n1c(NC(=O)OC)nc2ccccc21 | inactive | 
COC(=O)C=C(C)OP(=O)(OC)OC | inactive | 
Cc1ccc(-c2c(Cl)nc(C#N)n2S(=O)(=O)N(C)C)cc1 | inactive | 
C#CCOS(=O)OC1CCCCC1Oc1ccc(C(C)(C)C)cc1 (stereo not drawn) | inactive | 
COc1nc(C)nc(NC(=O)NS(=O)(=O)c2ccccc2CCC(F)(F)F)n1 | inactive | 
CC1=C(C(=O)Nc2ccccc2)SCCO1 | inactive | 

Test: APR_HepG2_MicrotubuleCSK_72hr: Apredica 72-hour HepG2 Assay for Microtubule CSK Stabilty (AID 2282919)
Settings: HepG2 microtubule cytoskeleton, high-content imaging, actives raise or lower the signal
How it was run: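 HepG2, 72 hr cmpd exposure, 0.39–200 uM (10 pts, duplicate), 0.5% DMSO. 3.7% formaldehyde fix, 0.5% Triton perm, anti-alpha-tubulin/Cy5 plus Hoechst. HCS fluorescence intensity; bidirectional fit vs DMSO baseline; taxol as positive control.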

Structure (SMILES) | outcome | AC50
CON(C)C(=O)Nc1ccc(Cl)c(Cl)c1 | inactive | 
N#Cc1nn(-c2c(Cl)cc(C(F)(F)F)cc2Cl)c(N)c1S(=O)C(F)(F)F (stereo not drawn) |  | 179 µM (active)
CCOC(=O)C(Cl)Cc1cc(-n2nc(C)n(C(F)F)c2=O)c(F)cc1Cl (stereo not drawn) | inactive | 
N#Cc1cc(Br)c(O)c(Br)c1 | inactive | 
CCCC1COC(Cn2cncn2)(c2ccc(Cl)cc2Cl)O1 (stereo not drawn) |  | 77.7 µM (active)
CC(Oc1ccc(Cl)cc1Cl)C(=O)O (stereo not drawn) | inactive | 
CO/C=C(/C(=O)OC)c1ccccc1Oc1cc(Oc2ccccc2C#N)ncn1 | inactive | 
OC(c1ccc(Cl)cc1)(c1cncnc1)c1ccccc1Cl (stereo not drawn) |  | 167 µM (active)
COc1cnc(OC)n2nc(NS(=O)(=O)c3c(OCC(F)F)cccc3C(F)(F)F)nc12 | inactive | 
CCCN(CCC)c1c([N+](=O)[O-])cc(S(N)(=O)=O)cc1[N+](=O)[O-] | inactive | 
COC(=O)c1ccccc1C(=O)OC | inactive | 
COc1nc(C)nc(NC(=O)NS(=O)(=O)c2ccccc2Cl)n1 | inactive | 
COP(N)(=O)SC (stereo not drawn) | inactive | 
Cc1cc(Cl)ccc1OCC(=O)O | inactive | 
C=CCC1=C(C)C(OC(=O)C2C(C=C(C)C)C2(C)C)CC1=O (stereo not drawn) | inactive | 
CCCCNC(=O)OCC#CI | inactive | 18 µM (active)
CN(C)C(=S)SSC(=S)N(C)C |  | 3.39 µM (active)
CCOc1cc(Oc2ccc(C(F)(F)F)cc2Cl)ccc1[N+](=O)[O-] |  | 19.8 µM (active)
O=C(O)c1nc(Cl)ccc1Cl | inactive | 
CCOP(=S)(OCC)SCn1c(=O)oc2cc(Cl)ccc21 |  | 99.8 µM (active)
CCCCNC(=O)n1c(NC(=O)OC)nc2ccccc21 | inactive | 
COC(=O)C=C(C)OP(=O)(OC)OC | inactive | 
Cc1ccc(-c2c(Cl)nc(C#N)n2S(=O)(=O)N(C)C)cc1 |  | 65.3 µM (active)
C#CCOS(=O)OC1CCCCC1Oc1ccc(C(C)(C)C)cc1 (stereo not drawn) |  | 2.25 µM (active)
COc1nc(C)nc(NC(=O)NS(=O)(=O)c2ccccc2CCC(F)(F)F)n1 | inactive | 
CC1=C(C(=O)Nc2ccccc2)SCCO1 | inactive | 

Test: APR_HepG2_P-H2AX_24hr: Apredica 24-hour HepG2 Assay for H2AX Phosphorylation (AID 2282920)
Settings: high-content imaging, actives raise or lower the signal
How it was run: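 High-content imaging of phospho-histone H2A.x immunofluorescence, nuclei counterstained with Hoechst 33342, in fixed HepG2 cells. Compounds ran 0.39–200 uM in duplicate for 24 h, final DMSO 0.5%. Signal change fitted both directions against DMSO.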

Structure (SMILES) | AC50 | outcome
N#Cc1nn(-c2c(Cl)cc(C(F)(F)F)cc2Cl)c(N)c1S(=O)C(F)(F)F (stereo not drawn) | 107 µM (active) | 
CCOC(=O)C(Cl)Cc1cc(-n2nc(C)n(C(F)F)c2=O)c(F)cc1Cl (stereo not drawn) |  | inactive
N#Cc1cc(Br)c(O)c(Br)c1 |  | inactive
COc1cnc(OC)n2nc(NS(=O)(=O)c3c(OCC(F)F)cccc3C(F)(F)F)nc12 |  | inactive
COP(N)(=O)SC (stereo not drawn) |  | inactive
Cc1cc(Cl)ccc1OCC(=O)O |  | inactive
O=C(O)c1nc(Cl)ccc1Cl |  | inactive
CCOP(=S)(OCC)SCn1c(=O)oc2cc(Cl)ccc21 |  | inactive
CCCCNC(=O)n1c(NC(=O)OC)nc2ccccc21 | 23.6 µM (active) | 
COC(=O)C=C(C)OP(=O)(OC)OC |  | inactive
C#CCOS(=O)OC1CCCCC1Oc1ccc(C(C)(C)C)cc1 (stereo not drawn) |  | inactive
COc1nc(C)nc(NC(=O)NS(=O)(=O)c2ccccc2CCC(F)(F)F)n1 |  | inactive

Test: APR_HepG2_StressKinase_72hr: Apredica 72-hour HepG2 Assay for Stress Kinase (AID 2282921)
Settings: HepG2 stress kinase (phospho-c-Jun) imaging, actives raise or lower the signal
How it was run: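 After a 72 h compound treatment spanning 0.39 to 200 uM, formaldehyde-fixed cells are labelled for phosphorylated c-Jun and nuclei, imaged by automated fluorescence microscopy, and activity is fitted in both directions relative to DMSO controls.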

Structure (SMILES) | outcome | AC50
CON(C)C(=O)Nc1ccc(Cl)c(Cl)c1 | inactive | 
N#Cc1nn(-c2c(Cl)cc(C(F)(F)F)cc2Cl)c(N)c1S(=O)C(F)(F)F (stereo not drawn) |  | 105 µM (active)
CCOC(=O)C(Cl)Cc1cc(-n2nc(C)n(C(F)F)c2=O)c(F)cc1Cl (stereo not drawn) | inactive | 
N#Cc1cc(Br)c(O)c(Br)c1 | inactive | 
CCCC1COC(Cn2cncn2)(c2ccc(Cl)cc2Cl)O1 (stereo not drawn) | inactive | 
CC(Oc1ccc(Cl)cc1Cl)C(=O)O (stereo not drawn) | inactive | 
CO/C=C(/C(=O)OC)c1ccccc1Oc1cc(Oc2ccccc2C#N)ncn1 | inactive | 36 µM (active)
OC(c1ccc(Cl)cc1)(c1cncnc1)c1ccccc1Cl (stereo not drawn) | inactive | 
COc1cnc(OC)n2nc(NS(=O)(=O)c3c(OCC(F)F)cccc3C(F)(F)F)nc12 | inactive | 
CCCN(CCC)c1c([N+](=O)[O-])cc(S(N)(=O)=O)cc1[N+](=O)[O-] | inactive | 54.4 µM (active)
COC(=O)c1ccccc1C(=O)OC | inactive | 
COc1nc(C)nc(NC(=O)NS(=O)(=O)c2ccccc2Cl)n1 | inactive | 
COP(N)(=O)SC (stereo not drawn) | inactive | 
Cc1cc(Cl)ccc1OCC(=O)O | inactive | 
C=CCC1=C(C)C(OC(=O)C2C(C=C(C)C)C2(C)C)CC1=O (stereo not drawn) | inactive | 60.6 µM (active) and 52.5 µM (active)
CCCCNC(=O)OCC#CI | inactive | 
CN(C)C(=S)SSC(=S)N(C)C | inactive | 
CCOc1cc(Oc2ccc(C(F)(F)F)cc2Cl)ccc1[N+](=O)[O-] | inactive | 
O=C(O)c1nc(Cl)ccc1Cl | inactive | 
CCOP(=S)(OCC)SCn1c(=O)oc2cc(Cl)ccc21 | inactive | 
CCCCNC(=O)n1c(NC(=O)OC)nc2ccccc21 | inactive | 
COC(=O)C=C(C)OP(=O)(OC)OC | inactive | 
Cc1ccc(-c2c(Cl)nc(C#N)n2S(=O)(=O)N(C)C)cc1 | inactive | 
C#CCOS(=O)OC1CCCCC1Oc1ccc(C(C)(C)C)cc1 (stereo not drawn) | inactive | 
COc1nc(C)nc(NC(=O)NS(=O)(=O)c2ccccc2CCC(F)(F)F)n1 | inactive | 
CC1=C(C(=O)Nc2ccccc2)SCCO1 | inactive | 
